Assay results from PubChem BioAssay AID1379 (National Center for Advancing Translational Sciences (NCATS), 2008).
The whole screen tested about 200,000 compounds, of which about 560 (0.28%) were called active. This excerpt belongs to a sample that is enriched for actives. A number with no mark means an inactive call. The call rests on the fitted dose curve; in most records, active means well fitted inhibition curve with a large enough effect; inconclusive means small, poorly fitted or top-dose-only effect; inactive means flat fitted curve, though single readings scatter.

target: Luciferin 4-monooxygenase (Photuris pensylvanica) (UniProt Q27757); assay: Counterscreen for Luciferase (Kinase-Glo TM) Inhibition; details: ATP luminescence, 8 min; series mostly up to 38.3 µM; activity change, negative = inhibition: at the top concentration; further: nearly all actives have a fitted effect of over 60% in size
Description: NCGC Assay Overview: NIH Molecular Libraries Screening Centers Network [MLSCN] NIH Chemical Genomics Center [NCGC] MLSCN Grant: None Luciferase (Kinase-Glo, Promega Corporation) was assayed for its ability to generate light using ATP and luciferin as substrates. The ATP concentration in the assay (10 uM) was within the linear range of enzyme activity for the assay conditions used.
NCGC Assay Protocol Summary: Four uL of substrate mix (final concentration, 50 mM imidazole pH 7.2, 50 mM KCl, 7 mM MgCl2, 10 uM ATP, 0.01% Tween 20, 0.05% BSA) was dispensed into white 1536 well plates. Twenty-three nL of compound was delivered by a pin tool and 2 uL of luciferase detection mix (Kinase-Glo, Promega)) was added. Following 8-minute incubation at ambient temperature, luminescence was measured by a ViewLux (Perkin Elmer) at 5 seconds exposure/plate.
On the % scale 0 is the no-effect control and ±100 the full control effect; potency means the concentration at half of the fitted maximal effect.

| Compound | activity change, negative = inhibition | Potency |
| --- | --- | --- |
| COc1nc(-c2ccc(Cl)cc2)ccc1-c1noc(-c2cccs2)n1 | 0.069% |  |
| COc1ccc(/C=N/NC(=O)c2ccccc2)cc1OS(=O)(=O)c1ccccc1 | -0.772% |  |
| CCCCCCCCCCCCCCCCO | 2.29% [at 39.9 µM] |  |
| Cc1ccc(CC2(O)CCN(CCOc3ccc(O)cc3)CC2)cc1 | -0.52% [at 39.9 µM] |  |
| COc1ccccc1C(=O)Nc1ccc(NC(=O)c2ccco2)c(C)c1 |  | 10 µM (active) |
| COc1ccc(-c2noc(-c3ccc(C)cc3)n2)cc1 | -1.12% |  |
| Cc1nn2c3ccccc3nc2n(C)c1=O | -2.73% |  |
| CCCCC/C=C\CC1OC1CCCCCCCC(=O)O (stereo not drawn) | 0.471% |  |
| OCCNc1nc2ccccc2[nH]1 | -0.325% |  |
| COc1ccc(/C=C2\NC(=O)[C@@H]3Cc4ccccc4CN3C2=O)cc1 | -1.84% |  |
| COC(=O)N1C(/C=C/C=C/c2ccc(OC)cc2)=Cc2ccccc2C1CC(C)=O (stereo not drawn) | -3.85% [at 7.66 µM] |  |
| c1ccc(-c2noc(-c3cccs3)n2)nc1 |  | 12.6 µM (active) |
| C=C(C)C(=O)c1ccc(F)cc1 | -1.32% |  |
| COC(=O)C1=C(C(=O)OC)[C@@H]2N(C)c3ccccc3[C@@]23C[C@@H](C(=O)OC)N(C(=O)c2ccco2)C3=N1 | -2.48% [at 7.66 µM] |  |
| C=CCC(C)(O)c1ccco1 (stereo not drawn) | 1.24% |  |
| O=C(Nc1nnc(C2CC2)s1)c1ccccn1 |  | 10 µM (active) |
| N/C(=N\OC(=O)Cc1ccc([N+](=O)[O-])cc1)c1ccccn1 | -13.1% |  |
| NNc1nnc(NN)c2ccccc12 | -1.53% [at 39.9 µM] |  |
| COc1ccc(C2CC(=O)Oc3ccc(C(C)(C)C)cc32)cc1 (stereo not drawn) | 1.23% [at 39.9 µM] |  |
| COCCn1c(C)cc(C2=NNC(=Nc3ccc(F)cc3)SC2)c1C | -22.3% |  |
| CCCCC/C=C\C/C=C\C/C=C\CCCCC(=O)NCC(=O)O | 1.63% |  |
| COc1ccccc1N=Cc1c(O)c2ccccc2oc1=O |  | 14.1 µM (active) |
| CCN(CC)c1ccc(C(=O)N/N=C/c2ccc(N3CCOCC3)cc2)cc1 | 0.996% |  |
| N#Cc1cccc(CS(=O)(=O)c2nnnn2-c2cc(C(F)(F)F)cc(C(F)(F)F)c2)c1 | -0.728% |  |
| COC(=O)CCCC1=CC2=CC(=O)C(C)(OC(=O)c3cccs3)C(=O)C2=CN1c1ccc(CO)cc1 (stereo not drawn) | -0.663% [at 7.66 µM] |  |
| CCOC(=O)C1C/C(=C\C(C)=O)c2cccc(C(F)(F)F)c2O1 (stereo not drawn) | 6.29% [at 39.9 µM] |  |
| O=C1OCCN1C(=O)[C@H]1[C@H](c2ccccc2)C(c2ccc(F)cc2)=NN1c1ccccc1 | 4.83% [at 39.9 µM] |  |

| Compound | activity change, negative = inhibition | Potency |
| --- | --- | --- |
| COC(=O)CCCC1=CC2=CC(=O)C(C)(OC(=O)c3cccs3)C(=O)C2=CN1c1cccc(C#N)c1 (stereo not drawn) | 0.0108% [at 7.66 µM] |  |
| CN(c1ccc2nc3ccccc3c(=O)n2n1)C1CCCCC1 |  | 6.31 µM (active) |
| O=c1c(O)c(Br)ccc2c(Br)c(O)c(O)c(O)c12 | -3.69% |  |
| CC1=C(/C=C/C(C)=C/C=C/C(C)=C/C=C/C=C(C)/C=C/C=C(C)/C=C/C(=O)[C@]2(C)C[C@@H](O)CC2(C)C)C(C)(C)C[C@H](O)C1 | -4.32% [at 39.9 µM] |  |
| COC(=O)C1=C(C(=O)OC)[C@@H]2N(C)c3ccccc3[C@@]23C[C@@H](C(=O)OC)N(C(C)=O)C3=N1 | 0.685% [at 7.66 µM] |  |
| CCCCC/C=C\C[C@H](O)/C=C/C=C/C=C/[C@@H](O)CCCC(=O)O | -1.4% |  |
| C[C@H]1Cc2c(COc3ccccc3)nc3c(c2CO1)CN(C(=O)NCc1ccco1)CC3 | -0.257% [at 7.66 µM] |  |
| C[C@@]12CCC(=O)C=C1CC[C@H]1C2[C@@H](O)C[C@]2(C)[C@@H]1CC[C@@]2(O)C(=O)COC(=O)C1CCCC1 (stereo partly drawn) | -5.73% [at 7.66 µM] |  |
| Cc1nonc1C(=O)N/N=C/c1ccc(O)cc1 |  | 5.01 µM (active) |
| CCCCCCCC/C=C\CCCCCCCC(=O)NCC(=O)O | -1.33% |  |
| C/C=C1\C2C=C(C)CC1(N)c1ccc(=O)[nH]c1C2 (stereo not drawn) | 1.02% [at 39.9 µM] |  |
| Brc1ccc(C2=NCCC(c3ccccc3)O2)cc1 (stereo not drawn) | 3.23% [at 39.9 µM] |  |
| COc1cccc(/C=N\NC(=O)C2=NNC(=O)C2C)c1O (stereo not drawn) |  | 12.6 µM (active) |
| C=C(C(C)=O)C(O)c1ccc([N+](=O)[O-])cc1 (stereo not drawn) | 2.25% |  |
| COc1cccc(OC)c1C(=O)Nc1ccc(N2CCCCC2)cc1 | -0.438% |  |
| CCc1ccc(-c2cc(C(=O)NCc3ccco3)c3ccccc3n2)s1 | -13.6% |  |
| COc1cc(NC(=O)c2cc([N+](=O)[O-])ccc2Br)ccc1NC(=O)c1ccco1 | 1.81% |  |
| CN1c2ccccc2-c2nc3ccccc3n2C1c1ccco1 (stereo not drawn) | -3.67% |  |
| COCCN1C=C2C(=O)C(C)(OC(=O)C3CCCC3)C(=O)C=C2C=C1c1ccsc1 (stereo not drawn) | -8.74% [at 7.66 µM] |  |
| COc1ccc(-c2nc3c(c4c2C[C@H](c2ccccc2)OC4)CN(C(=O)C2CC2)CC3)c(C)c1 | -7.98% [at 7.66 µM] |  |
| O=C(C[n+]1ccccc1)N/N=C/c1ccc(O)cc1 | 0.75% |  |
| COc1ccc(-c2nc(-c3ccccc3)oc2Nc2ccc3ccccc3c2)cc1 | 0.504% |  |
| CC(C)(Oc1ccc(C2CC2(Cl)Cl)cc1)C(=O)O (stereo not drawn) | -4.29% |  |
| CCCCC/C=C\C/C=C\C/C=C\CCCCCCC(N)=O | 1.55% |  |
| CC(Nc1oc(-c2ccccc2)nc1-c1ccccc1)c1ccccc1 (stereo not drawn) | inactive |  |
| CCCCC1=CC2=CC(=O)C(C)(OC(=O)CC)C(=O)C2=CN1CCCOC(C)C (stereo not drawn) | -3.21% [at 7.66 µM] |  |
